SMILES strings stand for the structures. The whole screen tested about 68,000 compounds, of which about 2,700 (4%) showed an effect of 50% or more. The sample as a whole holds a higher share of strong results than the screen did.

This assay concerns Plasmodium berghei. Put plainly: Screen against P. berghei liver stage (PbLuc), transformed with Luciferase, at 2uM. Format: functional, HepG2. Conditions: tested at 2 uM.
As to `COc1ccc(N(C)C(=O)C2CN(C)CCO2)cc1Cl` (stereo not given), the INHIBITION is given as -18.04%.

As to `CN(Cc1ccccc1F)C(=O)CS(=O)(=O)Cc1ccc(Cl)c(Cl)c1`, the INHIBITION worked out at -10.5%. Consider `Cc1nn(C)cc1Cn1c(=O)cnc2ccccc21`, for which the INHIBITION is recorded as 2.82%.

On to `CCOCC(O)CN1CCN(C(=O)c2ccccc2F)CC1` (stereo not given), for which the INHIBITION is 30.29%. Under `CNC(=O)CS(=O)(=O)C1CCN(S(=O)(=O)c2ccccc2Cl)CC1` stands 68.69%; under `COc1ccccc1OCC(=O)NCC(O)(c1ccccc1)C1CC1` (stereo not given), 22.75%; under `Cc1c(C(=O)NC2=NCCS2)cnn1-c1ccc(Br)cc1`, -23.27%. Under `CNc1ncc(-c2csc(NC(=O)C[C@H]3COCCN3)n2)cn1` stands 12.21%; under `CCOCCn1c(=O)[nH]c2cc(C(=O)N(C)Cc3cc(C)[nH]n3)ccc21`, 14.24%; under `COCc1ncc(CN2CCC3(CCNC(=O)CC3)CC2)cn1`, 53.55%.

As for `COCCCN1CCN([C@@H]2c3ccccc3C3(CCNCC3)[C@H]2O)CC1`, the INHIBITION amounted to -13.79%. Under `O=C(COc1cccc(Cl)c1)N1CCOCC(O)(CN2CCCC2)C1` (stereo not given) stands 52.1%; under `Cc1n[nH]cc1CNC1CCN(c2ccc(F)cc2)CC1`, -13.72%. The figure for `Cc1cccc(CN2CCc3[nH]nc(C(=O)N4CCNC(=O)C4)c3C2)n1` is 25.04%; for `COCCS(=O)(=O)NCC(C)c1cccc(C)c1` (stereo not given) it is 72.49%. The figure for `O=C(NCc1ccccn1)NCC(c1ccco1)N1CCCCC1` (stereo not given) is -18.65%; for `CCn1nc(C)cc1C(=O)N1CC[C@H](OC)[C@H]2CN(CC3CC3)C[C@H]21` it is 24.51%; for `O=S(=O)(NCC1(O)CCOCC1)c1c(F)cccc1F` it is 43.15%. Consider `CCCS(=O)(=O)N[C@H]1CN(c2ncccc2C(N)=O)C[C@@H]1C(C)C`, for which the INHIBITION is -50.23%. Consider `Cc1nnc(C2CCN(C(=O)c3ccsc3)CC2)s1`, for which the INHIBITION is listed as 7.68%. The figure for `COc1cccc(C(=O)N2CCCC(CNS(C)(=O)=O)C2)c1` (stereo not given) is 2.74%; for `CCn1c(CC2CCN(S(=O)(=O)N3CCCCC3)CC2)nn(C)c1=O` it is 50.41%; for `COCCN1CCC12CCN(c1ncccn1)C2` (stereo not given) it is 30.96%. Under `COc1ccc(-c2c(C)nn3c(=N)c(C#N)n[nH]c23)cc1OC` stands 1.04%; under `Cn1ccc2c(C(=O)N3CCN(C(=O)C4CCCC4)CC3)cccc21`, 16.64%; under `CN(C)C(=O)N1CCC2(CC1)CN(CC1CC1)CC21CCNC1=O` (stereo not given), 35.89%.

Take `CN(C)C(=O)N1Cc2nnn(C)c2C(COCc2cccnc2)C1` (stereo not given): the INHIBITION is reported as -16.25%. Under `CC(C)CN1CCC2(CC1)CN(C(=O)C(C)C)C2` stands 16.12%; under `CN(Cc1ccno1)C(=O)c1cccc(CC2CCNCC2)c1`, 38.67%; under `COCCn1ccnc1C1CCN(C(=O)c2cccc(COC)n2)CC1`, -2.69%. Under `CCc1c(C)nc(N)nc1NCCSCc1[nH]cnc1C` stands 29.98%. The figure for `CC(NC(=O)NCCCNS(C)(=O)=O)c1ccncc1` (stereo not given) is 9.9%. Consider `Cn1ccnc1CNCCNc1ncc(Cl)cc1Cl`, for which the INHIBITION is reported as 57.43%. Under `Cc1ncc(CNC2CC(=O)N(CCc3cccc(Cl)c3)C2)n1C` (stereo not given) stands -15.29%; under `COc1ccc(OC)c(C(C)NC(=O)Nc2nnc(C)s2)c1` (stereo not given), -10.7%; under `Cn1nccc1-c1nc2c(cc1C(=O)O)CCN(CC1CC1)CC2`, 52.66%. The figure for `CCCN1CCN(Cc2cccc(OC(C)C)c2)[C@H]2CS(=O)(=O)C[C@H]21` is 5.86%. Under `Cc1nc(CN2CCC3(CC2)NC(=O)CC3c2ccccc2)cs1` (stereo not given) stands 44.43%.

Take `CCS(=O)(=O)N1CCC2(CCCN(Cc3ccc(F)c(F)c3)C2=O)C1` (stereo not given): the INHIBITION was 50.59%.

As for `CCN(C)C(=O)c1cccc(S(=O)(=O)NCCc2nc(C)cc(=O)[nH]2)c1`, the INHIBITION was determined as 7.83%. The figure for `CCN(Cc1cnn(C)c1)C[C@H]1CC[C@@H](Cc2ccc(C)nc2)O1` is 55.84%; for `COCCn1/c(=N\C(=O)CN(C)S(C)(=O)=O)sc2cc(OC)ccc21` it is 11.87%.

For the compound `CN(C)C(=O)CN1CCOCC2(CCN(CC3CCOC3)CC2)C1` (stereo not given), the INHIBITION is recorded as 82.53%. The figure for `CC(=O)Nc1nc(C(=O)N2CCCC(n3ccnc3)C2)cs1` (stereo not given) is 18.46%; for `CCNC(=O)N(C)C(c1cccc(F)c1)c1ccccn1` (stereo not given) it is 51.21%. Under `O=C(c1cnc(-c2cccnc2)nc1)N1CCC(c2ccncc2)CC1` stands -70.5%. For `Cc1nc(-c2ccsc2)ccc1C(=O)NCCN1CCOCC1`, the INHIBITION is 13%. The figure for `CC(NCc1ccc(F)cc1)c1ccc2[nH]c(=O)[nH]c2c1` (stereo not given) is -32.84%. The figure for `Cn1cc(CN2CC[C@@H](NS(C)(=O)=O)[C@@H]2Cc2cccnc2)cn1` is -28.13%. The figure for `Cc1ccc(C(=O)N2CCC3(CC2)CCN(Cc2ccccn2)C3=O)o1` is 2.5%; for `Cc1cn2c(n1)C(CNCc1ccc(C)s1)CCC2` (stereo not given) it is -35.26%. On to `Cc1cc(C)cc(NC(=O)Nc2c(O)c3ccccc3oc2=O)c1`, for which the INHIBITION is listed as 19.49%. The figure for `Cc1ccc2nc(C3CCN(CC4CC4)CC3)nn2c1` is 28.95%; for `Cc1nc(CNC2CCN(Cc3ccccc3)C2)sc1C` (stereo not given) it is 36.28%; for `CCn1c(C)cc(C(=O)N2CCC(Nc3ccc(C)nn3)CC2)c1C` it is 13.88%. With `Cc1noc(C)c1CN1CCc2ncnc(-c3ccc(F)cc3)c2CC1`, the INHIBITION was 49.45%. The figure for `CC(NC(=O)N1CCCN(CC(F)F)CC1)c1ccco1` (stereo not given) is 1.06%; for `O=C(NC1CCN(c2cc(-n3ccnc3)ncn2)CC1)c1ccncc1` it is 29.19%; for `CSCCC(=O)N1CCC(CCC(=O)NCC2CCCO2)CC1` (stereo not given) it is 20.71%.

With `O=C1[C@H]2CN(Cc3ccncc3)C[C@H]2CN1c1cncnc1`, the INHIBITION is 54.41%. Regarding `COC(=O)c1cccc2nc([C@H]3CCN(Cc4ccccc4F)C3)oc12`, the INHIBITION was determined as 52.36%. Turning to `Cc1ccccc1CN1CCC2(CC1)CN(S(=O)(=O)c1ccccc1)C2`, the INHIBITION is listed as 43.51%. Under `COCC(=O)N1CC[C@]2(O)CCN(Cc3ccsc3)C[C@@H]2C1` stands 19.49%; under `Cc1ccc(CN2CC[C@H]3C[C@H](C(=O)N(C)C)O[C@H]3C2)cc1`, 22.5%. The figure for `CCCC(=O)N1CCC(c2cc3cccnc3c(O)n2)CC1` is 4.48%; for `Cc1nc(SC2CCN(c3sccc3C#N)C2=O)oc1C` (stereo not given) it is 32.26%.

Consider `O=C(c1ccccc1)N1CCCC2(CCN2Cc2cccc(F)c2)C1` (stereo not given), for which the INHIBITION was 29.03%. Under `Cc1ccc(CC(=O)N2Cc3nccn3CC(Cn3cccn3)C2)cc1` (stereo not given) stands -8.05%; under `O=C(NCc1cc(-c2ccccc2)no1)NCC1CCCO1` (stereo not given), -3.26%; under `O=C(O)CN1CCC(F)(F)C2(CCN(c3ccccc3)C2)C1` (stereo not given), -21.78%. Under `Cn1c2ccccc2c2ncn(CCCN3CCOCC3)c(=O)c21` stands 23.65%; under `Cc1nn(C)c2c(=O)n(C)c(NCC3CCCO3)nc12` (stereo not given), 37.45%. In the case of `COc1c(C2CCCN2C(=O)c2cc(C3CC3)on2)c(C)nn1C` (stereo not given), the INHIBITION amounted to -47.94%. `CS(=O)(=O)CCC(=O)Nc1cc(Cl)c(Cl)cn1`: the INHIBITION is listed as 38.49%.

Take `CCNC(=O)C1(CC2CC(c3ccccc3OC)=NO2)CCOCC1` (stereo not given): the INHIBITION was -2.93%. The figure for `COc1c(CNCCNC(=O)c2ccc(C)c(F)c2)c(C)nn1C` is -45.21%; for `Cn1cc(CN2CCN(CC3(c4ccccc4)CC3)CC2)cn1` it is 27.03%; for `COCCN1C(=O)CCC12CCCN(Cc1ccccc1F)C2` (stereo not given) it is 7.88%. With `Fc1ccc(Cc2cnc(C3CCCN3)cn2)cc1` (stereo not given), the INHIBITION is -2.89%. Under `CN1CCN(S(=O)(=O)c2cncc(F)c2)c2ccccc2C1` stands 52.73%; under `O=C(NCCc1cc2nc(-c3ccncc3)ccn2n1)C1CCOCC1`, 9.9%. Under `C[C@H](c1ccc(F)cc1)n1c(C2CCN(C)CC2)n[nH]c1=O` stands 72.05%; under `CNC(=O)C1(c2cnccn2)CCCN1C(=O)Cc1ccsc1` (stereo not given), 36.82%. For the compound `CCC(Cn1ccc2[nH]c(=O)c(C#N)cc2c1=O)OC` (stereo not given), the INHIBITION came out at 0.03%. Under `CS(=O)(=O)c1ccc(Cl)c(C(=O)NCCC2=CCCCC2)c1` stands 6.92%; under `CCCNC(=O)C1CCN(CC2(O)CCC(C)CC2)CC1` (stereo not given), 50.03%; under `Cc1ccc(CN2CCC3(CC2)CCN(Cc2ccoc2)CC3)cc1`, 14.93%.

On to `CCN1CCC2(COCc3c(C)nc(N(C)C)nc32)C1` (stereo not given), for which the INHIBITION is on record as 25.31%. The figure for `Cc1nn2cnnc2c(C)c1CCC(=O)Nc1nc2c(s1)CCC2` is -4.37%.

As to `Fc1ccc(-c2noc(C3COCCO3)n2)cc1F` (stereo not given), the INHIBITION was -29.82%. The figure for `CCn1cnnc1CNC(=O)N1CCC(C)CC1` is 56.4%; for `COCCc1noc(CN2CC(C)(c3ccccc3)CCC2=O)n1` (stereo not given) it is -12.84%; for `O=S1(=O)COCCN1Cc1ccc(Cl)c(F)c1` it is 51.45%.

With `CC1CCCN(Cc2csc(-c3ncccn3)n2)CC1` (stereo not given), the INHIBITION was 53.03%. The figure for `CN1CCN(c2ccccc2NC(=O)NCCc2ccccc2)CC1` is -10%. Under `Cc1cc(N2CCCC2c2cc(Nc3cnccn3)nc(C)n2)ncn1` (stereo not given) stands 43.23%.

For `CC1c2ncc(Cn3cncn3)n2CCN1C(=O)c1ccccn1` (stereo not given), the INHIBITION turned out to be 23.97%. On to `Cc1cc(C[S+]([O-])CC(=O)NCc2cccc(Cl)c2)no1` (stereo not given), for which the INHIBITION is recorded as -11.2%. Consider `O=C(c1ccccc1F)N1CCN(c2ccc(-n3cccc3)nn2)CC1`, for which the INHIBITION was -17.9%. Under `Cc1cncc(C(=O)N2CCCC(O)(CN3CCCC3)C2)c1` (stereo not given) stands -22.01%; under `CCc1nc(C)c(C(=O)NCC2COc3cc(OC)ccc3C2)o1` (stereo not given), 76.56%; under `CN1C(=O)C2(CC(=O)Nc3c2cnn3C(C)(C)C)c2c(Cl)cccc21` (stereo not given), -20.78%. Under `Cc1cccc(C(=O)N2CC(Cc3nccc4ccn(C)c34)C2)n1` stands -25.33%; under `CCS(=O)(=O)N1CCC2(CN(Cc3ccc(C)o3)C2)C1`, 54.23%. In the case of `Cc1cc(C)c2c(c1)C(CC(=O)O)C(=O)N2` (stereo not given), the INHIBITION came out at 52.38%.

These data come from ChEMBL document CHEMBL4513216, “Probing the Open Global Health Chemical Diversity Library for Multistage-Active Starting Points for Next-Generation Antimalarials” (ACS Infect Dis, 2020).
